Consider eleven molecules from PubChem BioAssay AID2568 (National Center for Advancing Translational Sciences (NCATS), 2010).

“And” between values parts separate entries of the source, which are not always exact repeats. Equal values may be shown once. Records with an inconclusive call do not appear. The source made the active and inactive calls. The call rests on the fitted dose curve.

Sequence of Neuropeptide S receptor (Homo sapiens) (Q6W5P4 whole entry, looked up): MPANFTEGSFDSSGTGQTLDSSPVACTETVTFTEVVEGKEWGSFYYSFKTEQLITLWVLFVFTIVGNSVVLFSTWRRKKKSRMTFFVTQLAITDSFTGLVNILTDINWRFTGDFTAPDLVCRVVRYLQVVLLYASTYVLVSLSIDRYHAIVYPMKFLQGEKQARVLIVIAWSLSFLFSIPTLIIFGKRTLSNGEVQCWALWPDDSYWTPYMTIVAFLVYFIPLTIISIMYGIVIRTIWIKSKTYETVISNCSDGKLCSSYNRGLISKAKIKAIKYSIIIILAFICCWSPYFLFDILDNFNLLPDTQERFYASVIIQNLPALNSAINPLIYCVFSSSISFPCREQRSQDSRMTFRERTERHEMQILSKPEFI

This experiment has as its target Neuropeptide S receptor (Homo sapiens) (UniProt Q6W5P4). In words: Confirmation Concentration-Response Assay for Antagonists of the Neuropeptide S Receptor: cAMP Signal Transduction, SAR for Probe. The following applies: CHO-NPSR cells, cAMP TR-FRET, antagonist mode; series mostly up to 47.8 µM. An excerpt: NIH Chemical Genomics Center [NCGC] NIH Molecular Libraries Probe Production centers Network [MLPCN] MLPCN Grant: X01-DA026210-01 Assay Submitter (PI): Heilig, Markus Alexander NCGC Assay Overview: Neuropeptide S receptor (NPSR), previously known as GPR154, is a recently de-orphanized G protein coupled receptor. Its endogenous ligand is the 20 amino acids peptide Neuropeptide S (NPS). […] NPS and its receptor are found in various tissues. Specifically they are highly expressed in brain areas that have been implicated in modulation of arousal, stress and anxiety. Central administration of NPS in mice produces an unusual profile of activity by inducing wakefulness and arousal, while at the same time suppressing anxiety. Therefore, NPSR may represent a novel drug target for the treatment of sleep and anxiety disorders. To identify NPSR antagonists, we developed a cell-based cAMP assay. NPS can stimulate the production of cAMP in Chinese hamster ovary cells stably expressing NPS receptor. This change in intracellular cAMP level can be detected by a homogeneous LANCE cAMP assay based on the TR-FRET (time resolved fluorescence resonance energy transfer) between a europium-labeled cAMP tracer complex and a cAMP-specific antibody labeled with Alexa Fluor 647. The europium-labeled cAMP tracer complex is formed by the tight interaction between Biotin-cAMP (b-cAMP) and streptavidin labeled with Europium-W8044 chelate (Eu-SA). Light pulse at 320 nm excites the europium of the cAMP tracer and the energy emitted is transferred to the Alexa molecule bound to the cAMP antibody, generating a TR-FRET signal at 665 nm. Residual energy from the europium will produce a light at 620 nm. The native unlabeled cAMP from cell lysates competes with the europium-cAMP tracer for antibody binding and reversely reduces the emission signal of Alexa by interrupting FRET between the two labeled molecules. Both emission signals from the FRET donor (620 nm) and the acceptor (665 nm) can be detected by a plate reader in the TRF mode. Expression of result in fluorescence ratio (665 nm/620 nm) helps to normalize differences due to cell density and reagent dispensing. This assay was successfully optimized to a 1536-well plate format. Select compounds from the primary screen (AID 1461) were chosen for confirmation based on potency, efficacy, SAR, and activity across other assays in PubChem and at NCGC. Other compounds are analogs of active compounds from the primary screen.
NCGC Assay Protocol Summary: A Chinese hamster ovary (CHO) cell line stably expressing the NPS receptor (CHO-NPSR) was obtained from Dr. Heilig lab at NIAAA and maintained in F-12 Kaighn's media (Invitrogen, Carlsbad, CA, 21127) supplemented with 10 % FBS, 100 units/ml penicillin, 100 ug/ml streptomycin and 250 ug/ml geneticin at 37C, 5% CO2 in a humidified atmosphere. Before the assay, aliquots of cells were frozen and stored at -135C. The assay was performed in 1536-well format. Data are reported for both the ratio of the two emission wavelengths, and also for the component 'donor' channel, Em2=620. […] IC50 values were determined from concentration-response data modeled with the standard Hill equation. NPS 1536-well assay protocol: (1) Fresh or frozen CHO-NPSR cells were suspended in F-12 Kaighn's media supplemented with 10 % FBS, 100 units/ml penicillin and 100 ug/ml streptomycin. Cells were plated at 4 ul/well (1200 cells) to white, tissue culture treated 1536-well plates, and then cultured at 37C, 5 % CO2 for 16 to 30 hours. (2) Add 23 nl/well of compound in DMSO solution. The final titration for each compound was between 0.6 nM and 46 uM. (3) Add 1 ul of stimulation reagent (1X HBSS buffer, 5 mM HEPES, 0.1% BSA, 500 uM RO-201724 (Sigma-Aldrich, B8279), 1.5% Alexa 647-labeled anti-cAMP antibody (from Perkin Elmer), 100 nM NPS) (4) Incubation at 37C, 5 % CO2 for 60 min. (5) Add 1 ul/well detection reagent. […]
In general terms: TR-FRET usually uses a lanthanide donor and a delayed reading to cut background.
On to `S=P(c1ccccc1)(c1ccccc1)c1c[n+](Cc2ccccc2)c2ccccn12`, for which the Potency was 9.96 µM (active).

On to `Cc1c(P(=S)(c2ccccc2)c2ccccc2)[n+]2ccccc2n1CCCc1ccccc1`, for which the Potency was 0.772 µM (active).

As for `Cc1nc2ccccn2c1P(=S)(c1ccccc1)c1ccccc1`, the Potency is 25 µM (active).

As to `Cc1[nH]c2ccccc2c1P(=S)(c1ccccc1)c1ccccc1`, the Potency was 39.7 µM (active).

With `S=P(c1ccccc1)(c1ccccc1)c1c(-c2ccccc2)[nH]c2ccccc12`, the Potency was 31.5 µM (active).

`Cc1c(P(=S)(c2ccccc2)c2ccccc2)[n+]2ccccc2n1C`: the Potency was 2.23 µM (active) and 4.87 µM (active).

On to `Cc1c(P(=S)(c2ccccc2)c2ccccc2)[n+]2ccccc2n1CCc1ccccc1`, for which the Potency is 2.5 µM (active).

Consider `Cc1c(P(=S)(c2ccccc2)c2ccccc2)c2ccccc2n1C`, for which the Potency was 31.5 µM (active).

On to `Cc1c(P(=S)(c2ccccc2)c2ccccc2)[n+]2ccccc2n1C/C=C/c1ccccc1`, for which the Potency is 0.387 µM (active).

On to `Cc1c(P(=S)(c2ccccc2)c2ccccc2)[n+]2ccccc2n1Cc1ccccc1`, for which the Potency is 1.99 µM (active).

On to `Cn1c(-c2ccccc2)c(P(=S)(c2ccccc2)c2ccccc2)c2ccccc21`, for which the Potency result was “inactive”.
